Inconclusive results are not listed. Active and inactive are the calls of the source. Unless noted, the call rests on the fitted dose curve; in most records, active means well fitted curve in the direction sought with a large enough effect in the repeat runs; inconclusive means weak or mixed curves; inactive means no such curve, though single readings can be large; an effect the other way counts as inactive or inconclusive.
How the values were obtained:
[1] = qHTS assay for small molecule agonists of the p53 signaling pathway (AID 651631; calls by dose curve; further: nearly all actives have a fitted effect of over 15% in size)
Outline: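 We treat p53RE-bla HCT-116 cells with compounds for 16 h at 37 °C, add LiveBLAzer B/G FRET substrate for 2 h at room temperature, and measure fluorescence intensity.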

[2] = qHTS assay for small molecules that induce genotoxicity in human embryonic kidney cells expressing luciferase-tagged ATAD5 (AID 651632); further: nearly all actives have a fitted effect of over 15% in size
Outline: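 HEK293T cells carrying a luciferase reporter tagged to ATAD5 were exposed to compound or DMSO vehicle for 16 hr at 37C, 5% CO2. Amplite was added, and after 30 min at room temperature luciferase activity was read as a marker of ATAD5 induction.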

[3] = qHTS assay for small molecule agonists of the p53 signaling pathway - cell viability (AID 651633; calls by dose curve;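 further: p53RE-bla HCT reporter cells with a stable beta-lactamase p53 reporter; series mostly up to about 83 µM; nearly all actives have a fitted effect of over 30% in size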)
Outline: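 Viability counter-read: CellTiter-Glo luminescence (30 min, room temperature) in the same p53RE-bla plates. These plates had been exposed to compounds for 16 h at 37 C.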

[4] = qHTS assay for small molecules that induce genotoxicity in human embryonic kidney cells expressing luciferase-tagged ATAD5 - cell viability (AID 651634; calls by dose curve; further: nearly all actives have a fitted effect of over 25% in size)
Outline: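 HEK293T cells expressing luciferase-tagged ATAD5 were exposed to compound or DMSO for 15.5 hr at 37C, 5% CO2. Viability was then read as live-cell protease activity by CellTiter-Fluor fluorescence after 30 min at 37C.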

[5] = qHTS assay to test for compound auto fluorescence at 590 nm (red) in HepG2 cells (AID 720674)
Outline: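 Red autofluorescence (Ex/Em 540/590 nm, Rose Bengal sodium equivalents) was measured in HepG2 cells, 2,000 per well in MEM plus 10% FBS, plated overnight at 37 C. Readings were taken 1 hr after adding 23 nL compound or DMSO, at 37 C and 5% CO2.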

[6] = qHTS assay to test for compound auto fluorescence at 535 nm (green) in HepG2 cells (AID 720675)
[7] = qHTS assay to test for compound auto fluorescence at 460 nm (blue) in HEK293 cells (AID 720678)
Outline: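 HEK293 cells (2,000/well, medium with 10% dialyzed FBS) attached 4-5 hr, then exposed to compound overnight at 37C, 5% CO2. Blue fluorescence read at 405/460 nm, with triamterene as reference fluorophore.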

[8] = qHTS assay to test for compound auto fluorescence at 590 nm (red) in HEK293 cells (AID 720679)
Outline: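 HEK293 cells (2,000/well, 10% dialyzed FBS) attached 4-5 hr, then dosed with compound or DMSO and incubated overnight at 37C, 5% CO2. Red fluorescence read at 540/590 nm, Rose Bengal sodium as reference fluorophore.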

[9] = qHTS assay to test for compound auto fluorescence at 535 nm (green) in HEK293 cells (AID 720680)
[10] = qHTS assay to test for compound auto fluorescence at 460 nm (blue) in HEK293 cell free culture (AID 720681)
Outline: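 Blue fluorescence (Ex 405/Em 460 nm, triamterene-equivalent) was read immediately after pin transfer of compound or DMSO into medium (DMEM, 10% FBS) without cells.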

[11] = qHTS assay to test for compound auto fluorescence at 535 nm (green) in HEK293 cell free culture (AID 720682)
Outline: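 Green-channel intensity (Ex/Em 485/535 nm) was recorded from compound-treated wells containing only DMEM with 10% FBS. Fluorescein provided the equivalency standard.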

[12] = qHTS assay to test for compound auto fluorescence at 590 nm (red) in HEK293 cell free culture (AID 720683)
Outline: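 Red-channel autofluorescence of compounds in culture medium (DMEM, 10% FBS), no cells, measured at 540/590 nm. Rose Bengal sodium is the reference fluorophore for equivalence.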

[13] = qHTS assay to test for compound auto fluorescence at 590 nm (red) in HepG2 cell free culture (AID 720684)
Outline: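 Steps: dispense MEM/10% FBS medium, no cells; pin compound or DMSO vehicle; read red channel, Ex/Em 540/590 nm. Output given as Rose Bengal sodium equivalents.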

[14] = qHTS assay to test for compound auto fluorescence at 460 nm (blue) in HepG2 cell free culture (AID 720685)
Outline: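 Compound (23 nL) or DMSO pinned into cell-free MEM with 10% FBS; blue fluorescence read at 405/460 nm excitation/emission, expressed as auto-fluorescence equivalency to triamterene.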

[15] = qHTS assay to test for compound auto fluorescence at 535 nm (green) in HepG2 cell free culture (AID 720686)
[16] = qHTS assay to test for compound auto fluorescence at 460 nm (blue) in HepG2 cells (AID 720687)
Outline: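 Blue-channel autofluorescence (Ex/Em 405/460 nm, triamterene-equivalent) was measured after 1 hr compound exposure at 37 C, 5% CO2. Cells were HepG2, plated overnight at 37 C in MEM plus 10% FBS.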

[17] = qHTS assay to identify small molecule antagonists of the glucocorticoid receptor (GR) signaling pathway - cell viability counter screen (AID 720693); further: nearly all actives have a fitted effect of over 55% in size
[18] = qHTS assay for identifying genotoxic compounds that show differential cytotoxicity against isogenic chicken DT40 cell lines with known DNA damage response pathways - wild type cell line (AID 743012); further: nearly all actives have a fitted effect of over 60% in size
Outline: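 Parental DNA repair-proficient DT40 cells, 300 per well, were pre-incubated ~0.5 h at 37 C/5% CO2, pin-dosed with compounds in DMSO, then incubated 40 h. Viability was read as CellTiter-Glo luminescence after 30 min at room temperature.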

[19] = qHTS assay for identifying genotoxic compounds that show differential cytotoxicity against isogenic chicken DT40 cell lines with known DNA damage response pathways - Rev3 mutant cell line (AID 743014); further: nearly all actives have a fitted effect of over 55% in size
[20] = qHTS assay for identifying genotoxic compounds that show differential cytotoxicity against isogenic chicken DT40 cell lines with known DNA damage response pathways - Rad54/Ku70 mutant cell line (AID 743015); further: nearly all actives have a fitted effect of over 60% in size
[21] = qHTS assay to identify small molecule antagonists of the androgen receptor (AR) signaling pathway - cell viability counter screen (AID 743033; further: nearly all actives have a fitted effect of over 45% in size)
[22] = qHTS assay to identify small molecule antagonists of the androgen receptor (AR) signaling pathway using the MDA cell line - cell viability counter screen (AID 743041; further: nearly all actives have a fitted effect of over 45% in size)
Outline: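 Cells were plated at 3,000 per well and left 5 h. Compounds in DMSO were then pinned in, followed by R1881. After 16 h at 37C, CellTiter-Fluor fluorescence gave viability.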

[23] = qHTS assay to identify small molecule antagonists of the thyroid receptor (TR) signaling pathway (AID 743065); further: series mostly up to about 70 µM; nearly all actives have a fitted effect of over 55% in size
Outline: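 Antagonism measured as loss of luciferase signal in GH3 cells stably carrying a TRE-luciferase reporter, co-treated with compound and T3 (1 nM final) for 23.5 h at 37 C. Viability was read in the same well by CellTiter-Fluor.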

[24] = tested on: thyroid hormone receptor (rat, GH3 cells); assay: qHTS assay to identify small molecule agonists of the thyroid receptor (TR) signaling pathway (AID 743066; calls by dose curve)
[25] = qHTS assay to identify small molecule antagonists of the estrogen receptor alpha (ER-alpha) signaling pathway using the BG1 cell line - cell viability counter screen (AID 743081);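 further: compound given together with 17beta-estradiol as the ER stimulus; series mostly up to about 70 µM; nearly all actives have a fitted effect of over 45% in size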
Aromatase (Homo sapiens) = Aromatase (Homo sapiens) (UniProt P11511); assay: qHTS assay to identify aromatase inhibitors (AID 743083); further: series mostly up to about 70 µM; nearly all actives have a fitted effect of over 55% in size
[26] = qHTS assay to identify aromatase inhibitors - cell viability counter screen (AID 743084)
[27] = molecular target: Aryl hydrocarbon receptor (Homo sapiens) (UniProt P35869); assay: qHTS assay to identify small molecule that activate the aryl hydrocarbon receptor (AhR) signaling pathway (AID 743085);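 further: HG2L7.5c1 human HepG2 liver cells with stably integrated DRE-driven firefly reporter; series mostly up to about 70 µM; nearly all actives have a fitted effect of over 15% in size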
Outline: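 AhR agonist activity is inferred from enhanced light output of a DRE-controlled firefly luciferase reporter in HepG2 cells, measured with ONE-Glo following 24 h treatment at 37C.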

[28] = qHTS assay to identify small molecule that activate the aryl hydrocarbon receptor (AhR) signaling pathway - cell viability counter screen (AID 743086);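 further: HepG2 liver cells carrying the AhR DRE luciferase reporter; series mostly up to about 70 µM; nearly all actives have a fitted effect of over 45% in size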
Outline: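 Cytotoxicity counter screen: CellTiter-Fluor signal (30 min, 37 C) in 4000 HepG2 cells/well carrying the DRE-luciferase reporter, following 24 h compound exposure at 37 C.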

[29] = molecular target: Acetylcholinesterase (Homo sapiens) (UniProt P22303); assay: Acetylcholinesterase (AChE) small molecule antagonists: enzyme-based qHTS assay (AID 1347397; calls by dose curve; further: nearly all actives have a fitted effect of over 55% in size); conditions: Potency: AChE enzyme activity inhibition; outcome: AChE enzyme activity inhibition
Outline: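 rhAChE 50 mU/mL (dispensed) + cpd or DMSO, 30 min RT; add DTNB/acetylthiocholine cocktail, 10 min RT; colorimetric thiocholine readout. qHTS, 1536-well format.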

[30] = molecular target: Acetylcholinesterase (Homo sapiens) (UniProt P22303); assay: Acetylcholinesterase (AChE) small molecule antagonists: fluorescence cell-based qHTS assay (AID 1347398; calls by dose curve; further: nearly all actives have a fitted effect of over 50% in size); conditions: Potency: AChE activity; outcome: AChE activity
Outline: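 Read-out is Thiolite Green fluorescence at Ex/Em = 490/520 nm, formed by reaction with thiocholine released when cellular AChE in SH-SY5Y cells hydrolyzes acetylthiocholine. Compounds were preincubated 30 min at 37 C before substrate.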

[31] = molecular target: Acetylcholinesterase (Homo sapiens) (UniProt P22303); assay: Acetylcholinesterase (AChE) small molecule antagonists: enzyme-based qHTS assay with human liver microsomes (AID 1347399; calls by dose curve; further: nearly all actives have a fitted effect of over 60% in size); conditions: Potency: qHTS inhibition; outcome: qHTS inhibition
Outline: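 Recombinant human AChE (50 mU/mL in the enzyme mix) and human liver microsomes (0.25 mg/mL final) were preincubated with compound and NADPH (0.25 mg/mL final) for 30 min at 37 C. Acetylthiocholine/DTNB was then added; thiocholine was read colorimetrically after 10 min at room temperature.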

Measured: Potency

Chain of Acetylcholinesterase (Homo sapiens) (P22303 whole entry, looked up): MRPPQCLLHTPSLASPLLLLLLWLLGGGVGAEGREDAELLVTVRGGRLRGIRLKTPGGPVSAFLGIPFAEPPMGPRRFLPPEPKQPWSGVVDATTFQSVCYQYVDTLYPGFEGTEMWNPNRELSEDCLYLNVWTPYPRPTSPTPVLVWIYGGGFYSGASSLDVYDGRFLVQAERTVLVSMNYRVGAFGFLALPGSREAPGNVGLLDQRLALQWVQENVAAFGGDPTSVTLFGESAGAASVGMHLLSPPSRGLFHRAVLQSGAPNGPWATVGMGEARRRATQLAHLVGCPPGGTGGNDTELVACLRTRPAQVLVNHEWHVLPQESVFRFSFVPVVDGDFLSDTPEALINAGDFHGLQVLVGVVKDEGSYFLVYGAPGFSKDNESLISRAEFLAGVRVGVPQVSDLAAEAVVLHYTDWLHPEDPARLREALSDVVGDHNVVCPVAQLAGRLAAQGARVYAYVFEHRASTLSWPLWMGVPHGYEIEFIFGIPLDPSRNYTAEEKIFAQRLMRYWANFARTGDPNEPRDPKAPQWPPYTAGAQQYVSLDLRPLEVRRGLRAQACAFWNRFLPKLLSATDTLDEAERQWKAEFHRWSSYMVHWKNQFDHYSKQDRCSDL
Chain of Aryl hydrocarbon receptor (Homo sapiens) (P35869 whole entry, looked up): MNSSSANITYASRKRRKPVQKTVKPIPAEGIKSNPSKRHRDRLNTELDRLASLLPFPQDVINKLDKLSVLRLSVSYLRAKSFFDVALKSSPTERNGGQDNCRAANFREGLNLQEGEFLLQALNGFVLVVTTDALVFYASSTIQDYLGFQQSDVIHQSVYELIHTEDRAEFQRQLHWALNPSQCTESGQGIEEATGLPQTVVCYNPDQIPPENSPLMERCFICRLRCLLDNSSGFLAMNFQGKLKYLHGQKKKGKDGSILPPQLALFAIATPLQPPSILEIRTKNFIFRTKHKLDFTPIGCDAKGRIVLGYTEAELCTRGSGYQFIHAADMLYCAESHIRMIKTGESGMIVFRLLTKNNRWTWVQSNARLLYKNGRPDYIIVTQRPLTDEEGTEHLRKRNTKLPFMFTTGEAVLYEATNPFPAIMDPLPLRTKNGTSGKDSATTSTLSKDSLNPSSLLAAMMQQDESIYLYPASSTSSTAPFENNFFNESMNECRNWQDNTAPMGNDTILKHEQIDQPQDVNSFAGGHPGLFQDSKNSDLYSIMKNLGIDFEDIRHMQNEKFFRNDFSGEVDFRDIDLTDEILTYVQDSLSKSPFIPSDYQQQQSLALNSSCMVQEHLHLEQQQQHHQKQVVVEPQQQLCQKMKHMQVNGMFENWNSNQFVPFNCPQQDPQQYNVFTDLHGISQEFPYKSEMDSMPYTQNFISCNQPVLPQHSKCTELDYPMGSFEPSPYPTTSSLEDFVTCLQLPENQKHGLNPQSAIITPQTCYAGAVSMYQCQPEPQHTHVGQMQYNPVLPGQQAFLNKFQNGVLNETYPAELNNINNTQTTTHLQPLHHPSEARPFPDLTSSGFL
Chain of Aromatase (Homo sapiens) (P11511 whole entry, looked up): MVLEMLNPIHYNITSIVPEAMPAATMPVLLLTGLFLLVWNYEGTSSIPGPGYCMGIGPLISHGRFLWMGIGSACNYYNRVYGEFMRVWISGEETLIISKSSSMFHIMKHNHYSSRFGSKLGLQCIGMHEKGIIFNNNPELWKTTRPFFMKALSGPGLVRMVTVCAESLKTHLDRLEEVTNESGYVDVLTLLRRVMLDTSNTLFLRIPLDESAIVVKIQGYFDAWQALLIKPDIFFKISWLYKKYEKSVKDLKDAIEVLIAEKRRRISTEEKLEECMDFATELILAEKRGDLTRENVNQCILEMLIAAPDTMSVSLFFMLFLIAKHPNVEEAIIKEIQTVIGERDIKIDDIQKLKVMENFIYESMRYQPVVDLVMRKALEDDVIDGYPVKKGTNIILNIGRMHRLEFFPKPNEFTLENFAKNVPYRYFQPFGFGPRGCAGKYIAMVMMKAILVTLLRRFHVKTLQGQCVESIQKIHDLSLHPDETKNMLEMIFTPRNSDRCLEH

Oc1ccc2c3c1O[C@H]1[C@@H](O)C=C[C@H]4[C@H](C2)NCC[C@@]341
not listed: [29] | [30] | [31]
inactive: all other assays above

CCCCCC1CCCC(=O)O1 (stereo unspecified)
inactive: [29] | [30] | [31]

CC(=O)c1ccc(Cl)c(Cl)c1Cl
inactive: [29] | [30] | [31]

CCc1ccc(C(c2ccc(CC)cc2)C(Cl)Cl)cc1
inactive: [29] | [30] | [31]

COC(=O)c1ccccc1O
inactive: [29] | [30] | [31]

From PubChem BioAssay (Tox21)
